Assay results reported in PubChem BioAssay (NCI).
The panel holds about 83,000 compounds, 20% with a hit somewhere; the sample as a whole holds those more often.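 Cells were grown in 96-well plates and exposed to the test compound at a single concentration for 48 hours; results are reported as percent growth, with values below 10 considered active.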 Calls of active or inactive are those of the source.

tested on: SF-295 CNS; experiment: NCI-60 one-dose screen, 48 h (100 = growth as untreated, 0 = no growth, -100 = all killed); settings: 10 µM unless noted

SMILES | growth
CC(c1ccc(-n2cccn2)cc1)c1cnc(N2CCc3ccc(C(N)=O)cc3C2)s1 (centres undefined) | 52.3% (inactive)
COc1cc2c(cc1OC)-c1ccc3cc4c(cc3c1N(CCCN1CCCCC1)C2)OCO4 | 56.9% (inactive)
C[C@@H](C[C@H](CCOCc1cccnc1)c1ccccc1)c1cc2ccccc2o1 | 97.6% (inactive)
N#Cc1c(N)n2c(nc1=Nc1ccc([N+](=O)[O-])cc1)sc1cc(Cl)ccc12 | -4.01% (active)
C=C1C(=O)O[C@H]2[C@H]1CC/C(C(=O)NCCCCCCCCNC(=O)/C1=C/CC[C@@]3(C)O[C@H]3[C@H]3OC(=O)C(=C)[C@@H]3CC1)=C\CC[C@@]1(C)O[C@@H]21 | 110% (inactive)
O=C(NCCOCCOCCOCCNC(=O)c1cc2c(o1)C(=O)c1ccccc1C2=O)NC12CC3CC(CC(C3)C1)C2 | -91.9% (active)
CCOc1ccc2nc(-c3cccc(OCC(=O)NC(C)C)c3)nc(Nc3ccc(-c4cn[nH]c4)cc3)c2c1 | -47.4% (active)
CSc1ncc(C)c(Nc2ccc(Cl)cc2)n1 | 96% (inactive)
O=C1CCC(N2C(=O)c3cccc(NCCCC4CCN(CCNC(=O)c5cc6c(o5)C(=O)c5ccccc5C6=O)CC4)c3C2=O)C(=O)N1 (centres undefined) | -95.2% (active)
CCOC(=O)C1C(=O)C=C(c2cnccn2)CC1c1ccc(OC)c(OC)c1 (centres undefined) | 95.1% (inactive)
OC(CBr)c1ccnc2ccccc12 (centres undefined) | 96.6% (inactive)
O=C1N(c2ccccc2)C(=S)N[C@]12[C@H](c1ccccc1)C1CCCN1[C@]21C(=O)NC2C=CC(Cl)=C[C@H]21 (some centres undefined) | 103% (inactive)
CC(C)n1nc(C#Cc2cccc(O)c2)c2c(N)ncnc21 | -71.9% (active)
COc1cc2c(=O)n(CCCn3ccnc3)c3c4cc5c(cc4ccc3c2cc1OC)OCO5 | -18.4% (active)
O=C(/C=C/C12c3ccccc3C(c3ccccc31)C1C(=O)N(c3ccccc3)C(=O)C12)c1ccccc1 (centres undefined) | -3.2% (active)
O=C(CC12CC3CC(CC(C3)C1)C2)NCCOCCOCCOCCNC(=O)c1cc2c(o1)C(=O)c1ccccc1C2=O | -90.1% (active)
O=C1Nc2ccccc2/C1=N/N=C/c1ccc(OC2OC(CO)C(O)C(O)C2O)cc1 (centres undefined) | 110% (inactive)
CC(=[N-])N1CCC[C@@H](Nc2c3ccccc3nc3ccccc23)C1.[Cl][Pt].[NH-]CCC[NH-] | 56.8% (inactive)
O=C1Nc2ccccc2/C1=N/N=C/c1c[nH]c2ccccc12 | 95.6% (inactive)
CNC1(C#N)CCN(Cc2ccccc2)CC1 | 95.2% (inactive)

SMILES | growth
COc1cc2c(cc1OC)-c1ccc3cc4c(cc3c1N(CCCn1ccnc1)C2)OCO4 | 27.7% (inactive)
NC(=O)c1c(NC(=O)c2ccccn2)sc2c1CCC(=O)C2 | 66.3% (inactive)
NC(N)=N/N=C/c1ccc(Br)cc1 | 48.3% (inactive)
CCNCCNc1cc(C2CCCC2)c(C#N)c2nc3ccccc3n12 | -61.7% (active)
CS(=O)(=O)c1ccc(-c2[nH]c3ccc(F)cc3c2/C=N/O)cc1 | 100% (inactive)
N=C(N)c1ccc(-c2ccc(-c3ccc(Cl)cc3Cl)o2)cc1 | -77.1% (active)
CC(=O)C(C(C)=O)c1nc2sc3cc(Cl)ccc3n2c(=N)c1C#N | 98.4% (inactive)
Cc1ccc(/C=C(\C#N)n2nnc3cc(Cl)c(Cl)cc32)cc1 | -0.103% (active)
O=S(=O)(NCCNc1cc(-c2c(-c3cccc(O)c3)nc3sccn23)ccn1)c1ccc(Br)cc1 | 69% (inactive)
COc1ccc(/C(C)=N/NS(=O)(=O)c2ccc(C)cc2)cc1OC | 98.9% (inactive)
C=C(Cl)COC(=O)C(C)(C)O | 102% (inactive)
CCc1c(C(=O)N[C@@H]2c3cc(Cl)ccc3CC[C@@H]2O)[nH]c(C)c1C(C)=O | 64.7% (inactive)
COc1cc2nc(Nc3ccc(F)cc3)nc(N)c2cc1OC | -2.33% (active)
c1ccc2c(c1)nc(-n1ccnc1)c1nc3ccccc3n12 | 83.7% (inactive)
COC(=O)/C(=C\c1ccc(OC)cc1)C(=O)N1c2ccccc2Sc2ccccc21 | 38.8% (inactive)
CN1CCN(c2ccc(Nc3ncc(Cl)c(NC[C@@H]4CCCO4)n3)cc2)CC1 | 31.3% (inactive)
O=C(NC1CCOCC1)c1ccc2c(c1)CN(c1ncc(Cc3cccc(-n4cccn4)c3)s1)CC2 | 62.5% (inactive)
[2H]c1nc(Nc2ncc(F)c(-c3cc(F)c4nc(C)n(C(C)C)c4c3)n2)c([2H])c([2H])c1CN1CCN(C([2H])([2H])C([2H])([2H])[2H])CC1 | 57.8% (inactive)
COc1ccc(C2CC(c3cnccn3)=NN2)cc1OC (centres undefined) | 104% (inactive)
